# A number with no mark means an inactive call. Results filed as inconclusive are left out. Activity calls are given as the source filed them. Unless noted, calls come from the whole dose curve; as a rule, active = well fitted curve in either direction with a large enough effect (not every such curve was filed as active); inconclusive = small, poorly fitted or top-dose-only effect, or another doubt; inactive = flat fitted curve, though single readings scatter.
# Assays:
# [1] = AP1 Signaling Pathway (AID 357); details: ME-180 AP-1-bla reporter, EGF-induced, beta-lactamase ratio, 5 h; at 17.2 µM (top of the series) unless noted; note: % is set by controls: 0 for no effect and ±100 for the full control effect
# How it was run: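 AP-1-bla ME-180 cells with beta-lactamase reporter under AP-1 response element, stimulated with EC50 EGF; compounds titrated, 5 hours at 37 degrees Celsius. CCF4 read at 460/530 nm ratio; positive and negative modulators judged by AC50.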
# [2] = NFAT Signaling Pathway (AID 444); details: Jurkat NFAT-bla M1, carbachol, beta-lactamase ratio, 5 h; at 17.2 µM (top of the series) unless noted;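 note: carbachol stimulus at about its EC50 of 1 µM final; % is set by controls: 0 for no effect and ±100 for the full control effect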
# How it was run: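 Jurkat cells carrying an NFAT-driven β-lactamase reporter and co-transfected muscarinic M1 receptor were treated with compound plus carbachol (1 uM final, an EC50 level) for 5 h at 37 °C. CCF4 loading followed for 1 h at RT; 460/530 nm ratio gave %activity.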
# [3] = Stat Signaling Pathway (AID 446); details: ME-180 SIE beta-lactamase reporter, IL-6 stimulated, 5 h; at 17.2 µM (top of the series) unless noted;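 note: ME-180 cervical cancer cells given 40 pM IL-6 alongside compound; SIE-controlled beta-lactamase reporter measured as 460/530 nm FRET emission ratio; % is set by controls: 0 for no effect and ±100 for the full control effect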
# How it was run: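 Reporter line: ME-180 cervical carcinoma, SIE-beta-lactamase. Treatment: compound with 40 pM IL-6, 5 hrs, 37 C, in low-serum OPTI-MEM with 10 mM HEPES pH 7.3. Detection: 460/530 nm fluorescence.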
# [4] = biological target: Glucocorticoid receptor (Homo sapiens) (UniProt P04150); test: GR-GFP Redistribution (AID 450;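 active = compounds whose dose series gives a full or clear partial fitted curve of increased nuclear translocation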; note: potency is the fitted concentration of half-maximal effect)
# Glucocorticoid receptor (Homo sapiens), sequence (P04150 whole entry, looked up): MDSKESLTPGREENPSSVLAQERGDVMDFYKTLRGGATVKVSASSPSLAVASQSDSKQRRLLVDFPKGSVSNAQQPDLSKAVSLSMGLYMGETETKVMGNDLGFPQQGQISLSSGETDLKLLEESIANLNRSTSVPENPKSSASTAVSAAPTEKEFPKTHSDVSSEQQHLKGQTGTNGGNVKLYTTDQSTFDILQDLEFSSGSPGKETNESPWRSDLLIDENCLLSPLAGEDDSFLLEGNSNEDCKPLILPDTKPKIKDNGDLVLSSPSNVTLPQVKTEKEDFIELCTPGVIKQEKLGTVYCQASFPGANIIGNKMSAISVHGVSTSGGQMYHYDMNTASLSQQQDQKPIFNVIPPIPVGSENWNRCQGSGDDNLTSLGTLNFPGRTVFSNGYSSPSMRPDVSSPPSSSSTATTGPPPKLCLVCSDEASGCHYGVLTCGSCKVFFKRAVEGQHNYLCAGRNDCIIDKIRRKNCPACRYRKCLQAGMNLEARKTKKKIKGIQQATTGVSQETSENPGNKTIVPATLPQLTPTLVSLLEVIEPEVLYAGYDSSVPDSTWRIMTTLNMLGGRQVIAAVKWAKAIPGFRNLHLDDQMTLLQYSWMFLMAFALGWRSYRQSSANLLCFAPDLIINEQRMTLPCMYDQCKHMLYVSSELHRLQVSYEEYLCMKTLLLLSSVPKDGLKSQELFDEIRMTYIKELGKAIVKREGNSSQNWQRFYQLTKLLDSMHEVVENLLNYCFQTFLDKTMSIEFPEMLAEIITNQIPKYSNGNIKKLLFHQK
SMILES,"activity change, negative = inhibition [1] [%]","activity change, negative = inhibition [2] [%]","activity, negative = inhibition [3] [%]",Potency [4]
COc1ccc(OC)c2c1CCC2=O,-7.3,-3.76,6.79,> 20.6 µM
Cc1nc2c(=O)n(C)c(=O)[nH]c2n1Cc1ccccc1,10.3,14.6,-0.854,> 20.6 µM
COc1ccc(C2Nc3ccccc3C(=O)N2Cc2ccco2)cc1CN1C(=O)c2ccccc2C1=O (centres undefined),-19.7,-14.1,-19.4,> 20.6 µM
CN(C1CCS(=O)(=O)C1)S(=O)(=O)c1cccc2nsnc12 (centres undefined),-3.76,18.9,1.43,> 20.6 µM
C=CCc1c(C)nc(SCCC)[nH]c1=O,2.81,-9.46,-7.18,> 20.6 µM
CC(C)c1ccc(O)c(N)c1,-2.33,12.3,2.34,> 20.6 µM
CC12CCC(=O)N1c1c(sc3nc(N4CCOCC4)c4c(c13)CCCC4)C(=O)N2 (centres undefined),-25.1,8.35,-5.31,> 20.6 µM
CC(NC(=O)NCCCC(=O)O)(C(F)(F)F)C(F)(F)F,1.88,-1.55,1.17,> 20.6 µM
CCSc1nnc(N(CCC#N)CCC#N)s1,8.14,-7.48,-1.67,> 20.6 µM
COc1cccc(-c2nnc3sc(-c4ccc(Cl)cc4)nn23)c1,5.29,-1.08,11.1,> 20.6 µM
CC12CCC(C(=O)N(CCC#N)CCC#N)(CC1=O)C2(C)C (centres undefined),10.6,18.9,6.43,> 20.6 µM
Cc1cc(NC(=O)CSc2nc(-c3cccnc3)ccc2C#N)no1,-14.4,6.09,-9.33,> 20.6 µM
CCCCCCCC(=O)OCC(=O)[C@@]1(O)CC[C@H]2[C@@H]3CCC4=CC(=O)CC[C@]4(C)[C@H]3[C@@H](O)C[C@@]21C,-9.61,-28.6,7.91,0.00571 µM (active)
Cn1ncc(N=Cc2c(O)ccc3ccccc23)c1C(=O)N1CCOCC1,1.1,-28.4,-16.5,> 20.6 µM
CC(=O)NCC(=O)OCN1C(=O)c2ccccc2C1=O,10.5,-1.05,0.512,> 20.6 µM
CCOC(=O)c1cc2c(=O)n3ccccc3nc2n(Cc2ccccc2Cl)c1=N,-18.6,1.14,2.43,> 20.6 µM
N#CCc1nc2c3c4c(sc3ncn2n1)CCCC4,-0.68,-9.45,5.72,> 20.6 µM
COc1cccc(C2CC(c3ccccc3Cl)n3nc(N)nc3N2)c1 (centres undefined),-5.25,-4.65,-3.07,> 20.6 µM
CN1CCc2c(C#N)c(N3CCCCC3)nc(N3CCOCC3)c2C1,1.28,20.7,10.9,> 20.6 µM
CC(C(=O)N(C)C)N(C#N)c1nc(N(C)C)nc(N(C)C)n1 (centres undefined),1.24,2.25,-6.97,> 20.6 µM
COc1ccccc1-c1cc(-c2cc(Cl)ccc2O)n[nH]1,5.68,2.8,8.92,> 20.6 µM
O=C(NCCN1CCOCC1)c1ccc(=O)oc1,4.3,8.89,4.33,> 20.6 µM
Cn1cccc1/C=N/n1cnnc1,-2.1,-1.22,4.51,> 20.6 µM
COc1ccc2[nH]c(C)c(C(=O)CN3CC(C)OC(C)C3)c2c1 (centres undefined),0.748,-1.69,2.01,> 20.6 µM
COc1cc(C)nc(Oc2ccc(=O)n(C)n2)n1,8.82,-8.27,1.84,> 20.6 µM
Cc1ccc(OCC(=O)N(C)CCc2ccccn2)cc1,-3.13,5.19,6.69,> 20.6 µM

SMILES,"activity change, negative = inhibition [1] [%]","activity change, negative = inhibition [2] [%]","activity, negative = inhibition [3] [%]",Potency [4]
CC1(C2(O)CC(c3ccccc3)ON2)CCCCC1 (centres undefined),11.4,-10.5,-1.99,> 20.6 µM
COC(=O)C(NC(=O)c1ccccc1)(Nc1nccs1)C(F)(F)F (centres undefined),6.27,2.67,5.62,> 20.6 µM
COc1ccc(OC)c(N=C(C)C2=C(O)COC2=O)c1,-4.74,0.486,-3.94,> 20.6 µM
CCOC(=O)CSC1=C(C#N)C(c2ccc(C)cc2)C(C(=O)OC)C(=O)N1 (centres undefined),8.51,6.97,-7.08,> 20.6 µM
CCCNc1ncnc2c1cnn2-c1ccc(OC)cc1,-10.2,3.93,-8.63,> 20.6 µM
C=CCOC(=O)C1=C(C)OC(N)=C(C#N)C1c1ccoc1 (centres undefined),21.2,-14.1,-0.879,> 20.6 µM
N#CCCn1cnc2c(=S)nc[nH]c21,16.8,11.2,11.6,> 20.6 µM
CCN1C(=O)CC(N2CCN(c3ccc(OC)cc3)CC2)C1=O (centres undefined),7.27,1.19,1.34,> 20.6 µM
COc1cccc2c(=O)c(SC(F)(F)C(F)C(F)(F)F)c(C)[nH]c12 (centres undefined),-13.4,4.93,2.33,> 20.6 µM
CCOc1nc(SC(C(C)=O)C(=O)Nc2ccccc2)nc(N(C)C)n1 (centres undefined),-3.25,19.9,72.5,> 20.6 µM
CCN(CC)CCN1C(=O)C(O)=C(C(=O)c2cccs2)C1c1ccccn1 (centres undefined),-0.981,9.2,-0.0775,> 20.6 µM
CC(C(=O)N1CCOCC1)N1C(=O)c2ccccc2C1=O (centres undefined),14.2,-4.66,10.1,> 20.6 µM
CC/C(C)=C1\SC(N2CCN(C(C)=O)CC2)=NC1=O,2,5.99,8.03,> 20.6 µM
CCc1cccc(C)c1N(C(=O)Cn1c(=O)[nH]c2ccccc21)C(C)COC (centres undefined),-2.33,17.7,-1.06,> 20.6 µM
c1ccc(-c2nnc3sc(Cc4cccs4)nn23)cc1,-13.7,-18.2,16.7,> 20.6 µM
COc1ccc(C2=CC(c3cccc(OC)c3)n3nnnc3N2)cc1 (centres undefined),-24.4,1.4,-2.84,> 20.6 µM
C=CCOc1ccc(/C(O)=C2/C(=O)C(=O)N(CCCN3CCOCC3)C2c2ccc(OC)cc2)cc1 (centres undefined),-6.96,8.61,-4.29,> 20.6 µM
COc1cccc(C2/C(=C(\O)c3ccc4c(c3)OCCO4)C(=O)C(=O)N2CCN(C)C)c1 (centres undefined),-3.08,2.4,9.63,> 20.6 µM
Cn1cc(Br)cc2nc(C(F)(F)F)nc1-2,-3.15,-3.67,3.32,> 20.6 µM
CCOC(=O)CSc1nc(N2CCOCC2)c2c(c1C#N)CC(C)(C)N(C)C2,-8.24,-17.7,1.11,> 20.6 µM
O=C1OC(N2CCN(C/C=C/c3ccccc3)CC2)c2ccccc21 (centres undefined),7.53,10.2,0.214,> 20.6 µM
CCC(=NC(CC)CO)C1=C(O)CC(C)(C)CC1=O (centres undefined),16.1,-5.13,12.8,> 20.6 µM
Cn1c(=O)[nH]c(=O)c2c1nc(N1CCN(c3cccc(Cl)c3)CC1)n2CCCc1ccccc1,26.9,-11.9,6.95,> 20.6 µM
CC1(C)Cc2c(c(N3CCOCC3)nc3sc4c(=O)[nH]cnc4c23)CS1,4.29,5.56,-18.3,> 20.6 µM
c1ccc(CSc2nnc(SCc3ccccn3)s2)nc1,-9.4,3.91,-4.62,> 20.6 µM

# From PubChem BioAssay (NCATS)
